Screens as filed in PubChem.
HSF1 activator = HSF-1 activators, primary screen, NIH3T3-HGL cells, MG132 stress, luminescence, single point; NIH3T3-HGL HSF-1 luciferase reporter, 8 h; 100% = twice DMSO control signal; activation, % at 9 µM; 1.7% of 300,000 active;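 active = mean replicate activation of at least 50% with a set share of replicates each reaching 50%; inconclusive = only one of those two conditions met; inactive = mean below 50% and too few replicates reaching it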;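 note: 0% = median of the neutral control wells and 100% = twice that signal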
HSF1 inh = HSF1 inhibitors in luciferase reporter cells, primary screen, cell-based, NIH3T3, luminescence | activity change, negative = inhibition, % at 7.5 µM (by protocol) | 0.77% of 300,000 active | NIH3T3-HGL HSE-luciferase, MG132-induced, luminescence 8 h; stronger effect = lower value;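 active = more than half of replicate wells show activity change below -50%, luminescence cut by over half; inconclusive = some wells, but at most half, below -50%; inactive = no replicate well below -50%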;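 note: luciferase reports HSF-1 transcriptional activity via heat shock element; 0% = median of DMSO wells and -100% = zero luminescence signal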
NALP1 inh = NALP1 inflammasome inhibitors in reconstituted yeast, colorimetric, S. cerevisiae, triplicate retest | 0.61% of 280,000 active | S. cerevisiae NALP1/ASC/caspase-1 growth, X-gal OD620, 72 h | inhibition, % at 10 µM; in the data active = inhibition mostly above about 24%, no sharp cut-off; inactive = mostly below about 32%
HSP90 refold inh = HSP90 inhibitors, primary screen, cell lysate, luminescence; inhibition, % at 5.6 µM; Rabbit reticulocyte lysate, luciferase refolding luminescence, 3 h; AID 1789, 2009; 0.91% of 290,000 active;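 active = inhibition above the screen-wide mean plus 3 SD, computed separately per campaign, cut at about 16% in these data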;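 note: 0% = DMSO wells and 100% = 60 µM geldanamycin wells; inhibitors lower the luminescence because luciferase stays unfolded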
Hsp70 activator = Hsp70 transcriptional activators, primary screen, cell-based, HeLa, Hsp70 promoter luciferase, luminescence, 10 µM. HeLa Hsp70 promoter luciferase reporter; scaled: vehicle 0, proteasome-inhibitor control 100%. activation, % at 10 µM. 0.04% of 200,000 active. AID 1203, 2008;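 active = activation above the mean across all tested compounds plus 3 SD, cutoff set per campaign, cut at about 5.5% in these data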;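 note: 100% = MG132 at 30 µM as the positive control and 0% = DMSO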
pCIP destab = p/CIP-EGFP fusion destabilizers, primary screen, fluorescence, F442A cells. Q05BA5. 16 h. decrease of EGFP signal, % at 10 µM. 0.01% of 290,000 active. AID 1984, 2009;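 active = EGFP signal decrease of at least 30% at 10 µM or well 3 SD below plate mean, unless failing retest; inactive = the rest, including hits failing retest or dose response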
Target sequence (Q05BA5 1-1403): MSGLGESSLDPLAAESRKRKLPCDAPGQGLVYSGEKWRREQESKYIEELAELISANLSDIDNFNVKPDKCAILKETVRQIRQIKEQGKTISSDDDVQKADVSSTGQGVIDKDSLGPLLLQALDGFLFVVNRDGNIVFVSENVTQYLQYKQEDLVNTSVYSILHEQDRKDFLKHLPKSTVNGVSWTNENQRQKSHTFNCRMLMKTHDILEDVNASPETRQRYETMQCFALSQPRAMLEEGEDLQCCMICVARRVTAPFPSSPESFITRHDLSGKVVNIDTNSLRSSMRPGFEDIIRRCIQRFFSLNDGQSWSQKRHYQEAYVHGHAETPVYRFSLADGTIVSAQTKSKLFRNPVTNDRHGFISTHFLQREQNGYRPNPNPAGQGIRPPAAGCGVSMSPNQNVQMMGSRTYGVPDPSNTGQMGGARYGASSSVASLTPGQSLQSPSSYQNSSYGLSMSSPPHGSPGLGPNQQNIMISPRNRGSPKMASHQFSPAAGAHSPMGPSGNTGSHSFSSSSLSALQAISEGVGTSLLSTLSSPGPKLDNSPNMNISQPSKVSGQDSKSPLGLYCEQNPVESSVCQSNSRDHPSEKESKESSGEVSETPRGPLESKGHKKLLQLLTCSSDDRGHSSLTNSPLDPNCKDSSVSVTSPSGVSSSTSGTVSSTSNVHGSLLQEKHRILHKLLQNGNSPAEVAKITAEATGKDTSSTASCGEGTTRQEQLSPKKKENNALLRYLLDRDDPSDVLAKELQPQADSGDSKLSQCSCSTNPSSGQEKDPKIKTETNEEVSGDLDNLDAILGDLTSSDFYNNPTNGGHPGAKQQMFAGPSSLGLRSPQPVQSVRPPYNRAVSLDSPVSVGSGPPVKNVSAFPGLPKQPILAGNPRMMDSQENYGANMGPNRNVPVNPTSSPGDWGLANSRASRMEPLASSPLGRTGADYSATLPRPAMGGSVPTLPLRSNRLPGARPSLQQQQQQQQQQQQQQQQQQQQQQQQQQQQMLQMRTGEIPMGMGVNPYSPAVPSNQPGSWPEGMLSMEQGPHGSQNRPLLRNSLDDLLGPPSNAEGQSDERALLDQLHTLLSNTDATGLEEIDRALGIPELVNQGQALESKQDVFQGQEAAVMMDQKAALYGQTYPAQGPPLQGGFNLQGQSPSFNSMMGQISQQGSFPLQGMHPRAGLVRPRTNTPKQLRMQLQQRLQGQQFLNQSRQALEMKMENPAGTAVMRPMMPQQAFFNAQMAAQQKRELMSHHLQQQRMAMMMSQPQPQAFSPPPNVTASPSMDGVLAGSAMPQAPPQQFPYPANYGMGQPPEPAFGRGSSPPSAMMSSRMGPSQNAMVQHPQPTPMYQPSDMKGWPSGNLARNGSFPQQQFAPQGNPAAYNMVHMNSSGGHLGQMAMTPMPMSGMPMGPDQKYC
* hit, by the source's call; ? = inconclusive; . = no result shown. Compounds with a hit are over-represented: about 3.8% of the library has one in this group of screens.

SMILES	HSF1 activator	HSF1 inh	NALP1 inh	HSP90 refold inh	Hsp70 activator	pCIP destab
O=C(Nc1ccc(Nc2ccccc2)cc1)Nc1ccccc1Cl	56*	34	36	-4	.	2
Cc1ccc(OCC(=O)N/N=C2\CC(=O)CC(C)(C)C2)c(Br)c1	21	5	3	-7	.	-7
N/C(=N\OC(=O)COc1ccc2ccccc2c1Br)c1cccnc1	41	10	3	-3	0	3
O=C(N/N=C/c1ccncc1)c1cccc(N/N=C/c2ccncc2)c1	-16	-7	5	11	0	6
COc1cccc(/C=N/NC(=O)c2cccc(N3CCCC3=O)c2)c1	35	14	17	0	.	-11
O=[N+]([O-])c1ccc(O)c(C=Nc2ccc3c(c2)OCCO3)c1	-68	-64*	21	0	0	-19
COc1cccc(-c2cc(C(=O)N3CCCCCC3)no2)c1	13	7	30	15	0	-1
Cn1c(=O)[nH]c(=O)c2c1nc(N/N=C/C(Br)=C/c1ccccc1)n2CCO	0	4	.	-1	.	-2
CCOC(=O)c1c2c(n(Cc3ccccc3)c1C)C(=O)C(=O)c1ccccc1-2	99*	99*	.	.	.	.
NS(=O)(=O)c1ccc(Sc2ccc3ccccc3c2)nc1	-7	-3	26	2	.	-3
Cc1ccc(-c2nc3ccccc3s2)cc1NC(=S)NC(=O)/C=C/c1ccco1	65*	46	2	-3	0	6
CC(C)(C)c1ccc(C(=O)NNC(=O)c2cccc(-n3cnnn3)c2)cc1	-16	-6	.	0	.	0
O=C(CCl)N=c1sccn1Cc1ccccc1Cl	.	.	18	1	.	-4
O=C(c1nc2n(n1)C(c1ccc(Cl)cc1)C=C(c1ccccc1)N2)N1CCOCC1 (stereo not drawn)	-11	4	31*	0	0	-2
N#Cc1c(N)c(C(=O)c2ccccc2)n2ccccc12	3	-6	.	.	.	.
COc1cc(/C=C2\SC(=O)N(c3ccc(Cl)cc3)C2=O)cc([N+](=O)[O-])c1O	.	.	4	66*	0	-9
CCc1nc(N2CCN(C(=O)CCl)CC2)c2c3c(sc2n1)CC(C)CC3 (stereo not drawn)	32	18	40*	3	.	0
NC(=O)c1nn(-c2ccccc2)nc1NC(=O)CN1CCCCC1	53*	16	-14	5	0	-14
Cc1ccc(O)c(NC(=O)Cc2ccc3ccccc3c2)c1	161*	142	8	-1	.	-3
Cc1cc(C)c(NC(=O)CSc2nncn2-c2cccnc2)c(C)c1	-61	-54*	-4	-6	0	-2
N=c1n(CC(=O)c2ccc([N+](=O)[O-])cc2)c2ccccc2n1Cc1ccc(Cl)cc1	-1	4	64*	2	0	-9
Cc1ccc(CN2C(=O)c3ccccc3Sc3ccc(C(=O)NCCCN4CCOCC4)cc32)cc1	5	5	14	-1	.	-10
Cc1nn(C)c(C)c1NC(=O)CN1CCC(O)(c2ccc3c(c2)OCO3)CC1	-3	0	31*	4	0	-3
CN(Cc1ccccc1)S(=O)(=O)c1ccc(Cl)c(C(=O)OCC(N)=O)c1	-2	-2	11	0	.	-5
Nc1nc2ccccc2n1/N=C/c1ccc([N+](=O)[O-])s1	99*	58	42	-4	0	-18
SMILES	HSF1 activator	HSF1 inh	NALP1 inh	HSP90 refold inh	Hsp70 activator	pCIP destab
Cc1nc([N+](=O)[O-])c(SCC(N)=O)n1Cc1ccccc1	16	-4	4	1	0	-7
Cc1ccc(C2=NCCn3c2c2ccc(C(F)(F)F)cc2[n+]3[O-])cc1	-64	-55*	.	.	.	.
CCCn1cnc2cc(NCc3cccc(OC)c3O)ccc21	-5	-2	2	0	0	-5
C=C(CCC(=O)c1ccccc1)C(=O)c1ccccc1	103*	70	18	4	0	1
COC(=O)c1ccc(COc2ccc3c4c(c(=O)oc3c2)CCC4)o1	15	4	5	13	0	-16
Cc1ccc(S(=O)(=O)N2CCCC(c3nc4c(nnn4Cc4ccc5c(c4)OCCO5)c(=O)[nH]3)C2)cc1 (stereo not drawn)	-9	-7	19	2	.	-9
O=c1c(-c2nc3ccccc3s2)cccn1Cc1ccc(Cl)cc1	88*	72	10	-1	0	-10
Cc1ccc(/C=C2/C(=O)ON=C2c2ccccc2)o1	86*	34	-4	1	.	-9
Oc1ccccc1-c1cc(-c2ccccc2)no1	5	10	18	-1	0	-10
CC(=O)OC1CC2(C)/C(=N\O)CCC2C2CCc3cc(O)ccc3C12 (stereo not drawn)	2	-4	12	3	.	7
CN(C)c1ccc2nc3ccc(=[N+](C)C)cc-3sc2c1	48	26	20	15	0	0
Cc1ccc(OCC(=O)Nc2ccccc2[N+](=O)[O-])c(Br)c1	55*	38	9	-7	0	0
CCc1cc(=O)oc2cc3occ(-c4ccc(OC)c(F)c4)c3cc12	-19	-12	21	3	-1	-8
CCOC(=O)C1(Cc2cccc(Cl)c2)CCCN(C(=O)CN2C(=O)CSC2=O)C1 (stereo not drawn)	12	5	8	0	.	-8
O=C(c1ccco1)N(Cc1ccc([N+](=O)[O-])cc1)c1ccc(Br)cc1	57*	23	10	4	0	4
O=C(CSc1nc(C2CCCCC2)nc2ccccc12)NCc1ccco1	59*	37	16	0	0	-10
On1nnc2c3ccccc3c3ccccc3c21	.	.	7	2	0	-11
COc1ccc(C2CC(c3ccccc3)=NN2C(=O)c2cccs2)cc1 (stereo not drawn)	71*	51	15	-4	0	-3
Cc1ccc(-c2cc(C(F)F)nc(S(C)(=O)=O)n2)cc1	305*	250	-5	3	0	4
CN1CCc2c(sc3c2C(=O)NC(c2ccc(-c4ccc(Cl)cc4)o2)N3)C1 (stereo not drawn)	-90	-86*	6	3	.	-5
O=S(=O)(Nc1ccncc1)c1ccc(Cl)cc1	-77	-71*	-3	-2	0	3
O=C(O)c1ccc(N2C(=O)CC(N3CCN(c4cccc(C(F)(F)F)c4)CC3)C2=O)cc1 (stereo not drawn)	-65	-56*	-8	-2	.	-8
COc1ccc(/C=C/C(=O)N(Cc2cccs2)C2CCS(=O)(=O)C2)cc1 (stereo not drawn)	27	-2	.	-1	.	-4
CCN=c1sc(C(=O)NCCc2ccccc2)cc(=O)n1CC	-16	-6	16*	2	0	12
